Measured values taken from the supplement of paper PMC4894684.
Where a name gives a salt, the structure may show the parent alone. ± gives the standard deviation of the averaged measurements.

system: Toxoplasma gondii RH (in HFF); test: parasite growth relative to the screen mean (all compounds = 100%); higher = less inhibition of parasite growth; settings: 5 µM; 72 h; oxygen 21 %
In short: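 Library compounds (10 mM DMSO stocks) were pin-transferred to 5 µM final onto confluent human foreskin fibroblasts in 96-well plates, then infected within 2 h with RH β-Gal–GFP Toxoplasma (MOI 1:5) and grown 72 h at 21% O2. Parasite number came from a CPRG β-Gal assay against in-plate standard curves. Growth is expressed relative to the screen mean (all compounds = 100%), averaged over two screens. Uninfected host-cell viability was checked by CellTiter-Blue.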

With CCc1cc2c(c(CC)n1)CCC(=O)N2Cc1ccc(-c2ccccc2-c2nn[nH]n2)cc1 [ZD 7155 hydrochloride] as the compound, how does the parasite growth read?
The parasite growth was 91.1 ± 57%.

O=c1ncccn1[C@@H]1O[C@H](CO)[C@@H](O)[C@H]1O [Zebularine] was tested. Which parasite growth did it give?
The parasite growth was 119 ± 12%.

How did the parasite growth turn out when Cc1nc2ccc(NC(=O)Nc3ccnc4cccnc34)cc2o1 was run?
The parasite growth was 88.83 ± 0.52%.

O=c1cc(N2CCOCC2)oc2c1ccc1ccccc12 was tested. Which parasite growth did it give?
The parasite growth was 89.2 ± 2.4%.

How did the parasite growth turn out when COc1cc2ncn(-c3cc(OCc4ccccc4C(F)(F)F)c(C(N)=O)s3)c2cc1OC was run?
Its parasite growth is 93.1 ± 20%.

Which parasite growth does the source give for CNCCCCOc1ccccc1Cc1ccccc1 [Bifemelane hydrochloride] here?
The parasite growth was 43.6 ± 3.2%.

With CCCN(C/C=C/I)C1CCc2cccc(O)c2C1 (stereo not drawn) [8-Hydroxy-PIPAT oxalate] as the compound, how does the parasite growth read?
The parasite growth was 190 ± 23%.

How did the parasite growth turn out when CC(C(O)c1ccc(O)cc1)N1CCC(Cc2ccccc2)CC1 (stereo not drawn) [Ifenprodil hemitartrate] was run?
The parasite growth was 116 ± 4.3%.

With NC(=O)Nc1sc(-c2ccc(F)cc2)cc1C(N)=O as the compound, how does the parasite growth read?
The parasite growth was 77.1 ± 11%.

COc1ccc2c(c1OC)C(=O)O[C@@H]2[C@H]1c2c(cc3c(c2OC)OCO3)CCN1C [Noscapine hydrochloride] was tested. Which parasite growth did it give?
The parasite growth was 129 ± 27%.

Which parasite growth does the source give for CCCCCCCCCCC(C)(C)C(=O)Nc1c(OC)cc(OC)cc1OC here?
Its parasite growth is 27.8 ± 5.4%.

With CCCCn1c(=O)c2[nH]c(C34CC5CC(CC3C5)C4)nc2n(CCCO)c1=O as the compound, how does the parasite growth read?
Its parasite growth is 101 ± 16%.

Which parasite growth does the source give for Nc1ccc(-c2cccc3c(=O)cc(N4CCOCC4)oc23)cc1 here?
The parasite growth was 104 ± 7.9%.

Which parasite growth does the source give for CN1C(C(=O)Nc2ccccn2)=C(O)c2ccccc2S1(=O)=O [Piroxicam] here?
Its parasite growth is 153 ± 34%.

How did the parasite growth turn out when O=C1C(SCCO)=C(SCCO)C(=O)c2ccccc21 was run?
Its parasite growth is 180 ± 14%.

With COc1cc(OC)c(NC(=O)Nc2cc(C)on2)cc1Cl as the compound, how does the parasite growth read?
Its parasite growth is 135 ± 17%.

Which parasite growth does the source give for COc1ccc2cccc(N3CCN(CCNC(=O)c4ccc(F)cc4)CC3)c2c1 here?
The parasite growth was 122 ± 20%.

CNCC[C@@H](Oc1ccccc1C)c1ccccc1 [Tomoxetine hydrochloride] was tested. Which parasite growth did it give?
The parasite growth was 85.9 ± 8.6%.

With CCCCCCCCCCC[C@@H](C[C@@H]1OC(=O)[C@H]1CCCCCC)OC(=O)[C@H](CC(C)C)NC=O [Orlistat] as the compound, how does the parasite growth read?
Its parasite growth is < 0%.

With COc1ccccc1N1CCN(CC(O)COc2cccc3ccccc23)CC1 (stereo not drawn) [Naftopidil hydrochloride] as the compound, how does the parasite growth read?
Its parasite growth is 118.7 ± 0.3%.

Which parasite growth does the source give for CC1CCN(CC[C@H]2CCCN2S(=O)(=O)c2cccc(O)c2)CC1 here?
Its parasite growth is 120 ± 15%.

Which parasite growth does the source give for CN(C)CCC=C1c2ccccc2COc2ccccc21 [Doxepin hydrochloride] here?
Its parasite growth is 159 ± 36%.

Which parasite growth does the source give for FC(F)(F)c1ccc(/C=C/c2nc(COc3ccc(CCCCn4ccnn4)cc3)co2)cc1 here?
The parasite growth was 36 ± 14%.

How did the parasite growth turn out when COc1ccc(-c2ccc(=N)n(CCCC(=O)O)n2)cc1 was run?
The parasite growth was 133 ± 26%.

How did the parasite growth turn out when NCCCCCc1c[nH]cn1 [Impentamine dihydrobromide] was run?
Its parasite growth is 132 ± 7.9%.

For CCOC(=O)c1ccc(OC(=O)CCCCCNC(=N)N)cc1 [Gabexate mesylate], which parasite growth is on record?
Its parasite growth is 144 ± 6.4%.

How did the parasite growth turn out when COc1ccc(Cl)cc1NC(=O)Nc1cc(C)nc2ccccc12 was run?
Its parasite growth is 52.7 ± 30%.

How did the parasite growth turn out when O=C(NCCCCCCNC(=O)ON=C1CCCCC1)ON=C1CCCCC1 was run?
The parasite growth was 28.7 ± 2.9%.

For COc1cc(-c2ccc(=O)[nH]n2)ccc1OC(F)F [Zardaverine], which parasite growth is on record?
The parasite growth was 103 ± 8.7%.

For Cc1noc(NS(=O)(=O)c2ccc(N)cc2)c1C [Sulfisoxazole], which parasite growth is on record?
The parasite growth was 108 ± 1.1%.

With Brc1c(NC2=NCCN2)ccc2nccnc12 as the compound, how does the parasite growth read?
The parasite growth was 128 ± 24%.

Which parasite growth does the source give for COCCOC(=O)C1=C(C)NC(C)=C(C(=O)OC(C)C)C1c1cccc([N+](=O)[O-])c1 (stereo not drawn) [Nimodipine] here?
The parasite growth was 117 ± 13%.

Which parasite growth does the source give for Cc1sc(N)c(C(=O)c2cccc(C(F)(F)F)c2)c1C here?
Its parasite growth is 141 ± 7.3%.

With COc1ccc(OC)c2c(=S)c3ccccc3[nH]c12 as the compound, how does the parasite growth read?
The parasite growth was 171 ± 20%.

With Oc1cc2c(cc1O)C(c1ccccc1)CNCC2 (stereo not drawn) as the compound, how does the parasite growth read?
The parasite growth was 162 ± 47%.

With CCCCNC(=O)[C@@H]1Cc2ccccc2N1C(=O)[C@@H](N)CC [Butabindide oxalate] as the compound, how does the parasite growth read?
Its parasite growth is 130 ± 7.7%.

COc1ccc(C2CC(c3c(O)cc(C)oc3=O)=NCCS2)c(OC)c1 (stereo not drawn) was tested. Which parasite growth did it give?
Its parasite growth is 69.6 ± 9.3%.

How did the parasite growth turn out when C[C@@H](N)[C@H]1CC[C@H](C(=O)Nc2ccncc2)CC1 was run?
Its parasite growth is 92.3 ± 21%.
